From PMC7862700, “An all-to-all approach to the identification of sequence-specific readers for epigenetic DNA modifications on cytosine”

Key:
Experiment in all cases: DAPPL (digital affinity profiling via proximity ligation, sequencing); 10 mM Tris-HCl pH 7.5, 50 mM NaCl, 1 mM DTT, 4% glycerol, room temperature, 30 min; GST-TFs on glutathione beads, 16-mer random dsDNA library, 0.1% formaldehyde crosslink after washing; high values mean tight binding
[1] = target: T1, FEV (Homo sapiens, UniProt Q99581 1-238); conditions: protein: recombinant; tags: N-terminal GST; dsDNA, one strand shown
T1 sequence: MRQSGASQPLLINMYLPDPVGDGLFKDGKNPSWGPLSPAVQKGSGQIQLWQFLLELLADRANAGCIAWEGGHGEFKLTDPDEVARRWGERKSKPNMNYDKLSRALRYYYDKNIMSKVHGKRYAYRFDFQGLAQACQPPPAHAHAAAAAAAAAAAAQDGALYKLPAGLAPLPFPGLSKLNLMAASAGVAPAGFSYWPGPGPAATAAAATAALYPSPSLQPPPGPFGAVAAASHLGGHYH
How it was run: (§1)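 Sequencing on an Illumina NextSeq500 followed washing, crosslinking with 0.1% formaldehyde, proximity ligation (BsaI/T4 ligase, 1 h, 37 °C) and PCR amplification of pools that had been incubated for 30 min at room temperature with 200 nmole of a random double-stranded 16-mer DNA library in Tris/NaCl/DTT/glycerol buffer. Each pool held DNA-barcoded human transcription factors, expressed in yeast as GST fusions and captured on glutathione beads, plus a tag-only sample. Binding signal is a hexamer's read frequency for a factor divided by its frequency in the tag-only sample.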

[2] = target: ETV5 (Homo sapiens, UniProt P41161 1-510); conditions: protein: recombinant; tags: N-terminal GST; dsDNA, one strand shown
How it was run: as §1

[3] = target: HSF1 (Homo sapiens, UniProt Q00613 1-529); conditions: protein: recombinant; tags: N-terminal GST; chain copies: 3; dsDNA, one strand shown
How it was run: as §1

[4] = target: T2, SPIC (Homo sapiens, UniProt Q8N5J4 1-248); conditions: protein: recombinant; tags: N-terminal GST; dsDNA, one strand shown
T2 sequence: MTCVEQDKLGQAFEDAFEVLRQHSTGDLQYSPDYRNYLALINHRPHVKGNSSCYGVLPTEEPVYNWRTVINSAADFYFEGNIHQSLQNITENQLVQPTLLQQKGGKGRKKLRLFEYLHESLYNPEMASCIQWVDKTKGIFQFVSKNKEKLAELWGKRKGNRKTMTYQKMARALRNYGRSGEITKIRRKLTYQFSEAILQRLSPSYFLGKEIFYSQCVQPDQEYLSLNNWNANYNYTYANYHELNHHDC
How it was run: as §1

[5] = target: ELF4 (Homo sapiens, UniProt Q99607 1-663); conditions: protein: recombinant; tags: N-terminal GST; dsDNA, one strand shown
How it was run: as §1

[6] = target: T3, ELK4 (Homo sapiens, UniProt P28324-2 1-405); conditions: protein: recombinant; tags: N-terminal GST; dsDNA, one strand shown
T3 sequence: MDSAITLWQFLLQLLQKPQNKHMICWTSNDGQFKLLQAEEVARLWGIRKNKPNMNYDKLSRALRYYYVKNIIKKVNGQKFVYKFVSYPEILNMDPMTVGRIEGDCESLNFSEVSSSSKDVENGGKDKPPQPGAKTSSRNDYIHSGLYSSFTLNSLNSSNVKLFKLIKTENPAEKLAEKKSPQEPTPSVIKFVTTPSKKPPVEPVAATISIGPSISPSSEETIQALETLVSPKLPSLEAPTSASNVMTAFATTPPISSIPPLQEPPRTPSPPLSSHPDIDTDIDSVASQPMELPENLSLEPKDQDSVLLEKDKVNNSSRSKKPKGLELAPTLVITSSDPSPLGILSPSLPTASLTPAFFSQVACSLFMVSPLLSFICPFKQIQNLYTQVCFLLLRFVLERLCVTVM
How it was run: as §1

[7] = target: T4, ETV2 (Homo sapiens, UniProt O00321 1-342); conditions: protein: recombinant; tags: N-terminal GST; dsDNA, one strand shown
T4 sequence: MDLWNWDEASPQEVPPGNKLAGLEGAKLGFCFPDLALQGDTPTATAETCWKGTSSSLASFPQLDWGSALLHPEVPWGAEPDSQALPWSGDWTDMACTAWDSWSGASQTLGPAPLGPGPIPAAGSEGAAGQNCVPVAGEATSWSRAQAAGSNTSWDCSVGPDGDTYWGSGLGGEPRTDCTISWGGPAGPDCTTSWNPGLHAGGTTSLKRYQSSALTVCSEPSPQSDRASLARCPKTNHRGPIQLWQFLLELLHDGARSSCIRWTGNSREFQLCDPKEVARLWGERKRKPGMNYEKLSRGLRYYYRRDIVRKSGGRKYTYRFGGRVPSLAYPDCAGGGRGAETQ
How it was run: as §1

[8] = target: T5, ELF3 (Homo sapiens, UniProt P78545 1-371); conditions: protein: recombinant; tags: N-terminal GST; dsDNA, one strand shown
T5 sequence: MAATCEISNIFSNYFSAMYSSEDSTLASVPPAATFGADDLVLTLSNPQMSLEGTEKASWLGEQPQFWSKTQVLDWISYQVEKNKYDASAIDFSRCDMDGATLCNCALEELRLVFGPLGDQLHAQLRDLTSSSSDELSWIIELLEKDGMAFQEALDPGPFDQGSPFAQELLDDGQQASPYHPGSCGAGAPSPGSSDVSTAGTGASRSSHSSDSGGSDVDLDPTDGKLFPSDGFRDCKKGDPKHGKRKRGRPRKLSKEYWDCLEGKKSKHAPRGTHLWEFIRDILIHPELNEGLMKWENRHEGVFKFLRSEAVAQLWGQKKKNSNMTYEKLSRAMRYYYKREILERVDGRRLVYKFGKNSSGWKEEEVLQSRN
How it was run: as §1

[9] = target: CRX (Homo sapiens, UniProt O43186 1-299); conditions: protein: recombinant; tags: N-terminal GST; dsDNA, one strand shown
How it was run: as §1

[10] = target: ETV1 (Homo sapiens, UniProt P50549 1-477); conditions: protein: recombinant; tags: N-terminal GST; dsDNA, one strand shown
How it was run: as §1

[11] = target: T6, ERF (Homo sapiens, UniProt P50548 1-548); conditions: protein: recombinant; tags: N-terminal GST; dsDNA, one strand shown
T6 sequence: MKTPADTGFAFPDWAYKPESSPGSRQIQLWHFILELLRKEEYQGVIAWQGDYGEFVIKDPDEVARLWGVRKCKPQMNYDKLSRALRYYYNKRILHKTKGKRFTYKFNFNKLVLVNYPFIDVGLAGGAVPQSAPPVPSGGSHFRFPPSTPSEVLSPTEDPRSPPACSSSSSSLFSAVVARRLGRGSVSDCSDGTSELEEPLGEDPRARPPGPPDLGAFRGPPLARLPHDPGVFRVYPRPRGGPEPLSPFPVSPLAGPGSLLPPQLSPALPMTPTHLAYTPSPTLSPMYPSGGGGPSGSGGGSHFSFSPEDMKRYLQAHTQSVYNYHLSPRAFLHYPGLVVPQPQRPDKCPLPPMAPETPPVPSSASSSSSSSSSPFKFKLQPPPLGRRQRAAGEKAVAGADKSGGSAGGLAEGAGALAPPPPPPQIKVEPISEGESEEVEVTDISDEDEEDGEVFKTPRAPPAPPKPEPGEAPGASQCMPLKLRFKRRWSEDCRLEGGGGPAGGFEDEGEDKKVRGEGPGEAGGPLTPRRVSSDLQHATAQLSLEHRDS
How it was run: as §1

[12] = target: T7, ETV3L (Homo sapiens, UniProt Q6ZN32 1-361); conditions: protein: recombinant; tags: N-terminal GST; dsDNA, one strand shown
T7 sequence: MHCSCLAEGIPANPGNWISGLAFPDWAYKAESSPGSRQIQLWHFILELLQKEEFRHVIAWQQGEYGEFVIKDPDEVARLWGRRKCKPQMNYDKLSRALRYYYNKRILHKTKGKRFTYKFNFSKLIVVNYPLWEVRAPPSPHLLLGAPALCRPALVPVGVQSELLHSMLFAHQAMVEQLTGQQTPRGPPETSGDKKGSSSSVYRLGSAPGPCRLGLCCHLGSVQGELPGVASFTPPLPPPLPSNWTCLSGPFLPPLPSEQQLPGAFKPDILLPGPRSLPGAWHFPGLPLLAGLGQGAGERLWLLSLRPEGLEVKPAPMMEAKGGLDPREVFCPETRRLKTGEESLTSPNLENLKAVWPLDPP
How it was run: as §1

[13] = target: T8, ETS2 (Homo sapiens, UniProt P15036 1-469); conditions: protein: recombinant; tags: N-terminal GST; dsDNA, one strand shown
T8 sequence: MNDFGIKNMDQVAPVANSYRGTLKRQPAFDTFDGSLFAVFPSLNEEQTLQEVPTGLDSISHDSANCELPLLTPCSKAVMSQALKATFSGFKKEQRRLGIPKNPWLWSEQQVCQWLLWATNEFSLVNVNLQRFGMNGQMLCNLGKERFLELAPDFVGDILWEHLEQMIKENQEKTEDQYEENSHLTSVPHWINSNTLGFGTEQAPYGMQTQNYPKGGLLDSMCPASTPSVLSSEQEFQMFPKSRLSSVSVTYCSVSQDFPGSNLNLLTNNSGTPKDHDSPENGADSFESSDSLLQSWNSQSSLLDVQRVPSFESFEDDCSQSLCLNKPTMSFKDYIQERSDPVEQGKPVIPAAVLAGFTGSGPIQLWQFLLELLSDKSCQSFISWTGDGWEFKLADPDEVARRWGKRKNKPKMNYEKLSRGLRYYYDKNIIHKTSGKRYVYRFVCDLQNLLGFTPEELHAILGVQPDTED
How it was run: as §1

[14] = target: T9, SPDEF (Homo sapiens, UniProt O95238 1-335); conditions: protein: recombinant; tags: N-terminal GST; dsDNA, one strand shown
T9 sequence: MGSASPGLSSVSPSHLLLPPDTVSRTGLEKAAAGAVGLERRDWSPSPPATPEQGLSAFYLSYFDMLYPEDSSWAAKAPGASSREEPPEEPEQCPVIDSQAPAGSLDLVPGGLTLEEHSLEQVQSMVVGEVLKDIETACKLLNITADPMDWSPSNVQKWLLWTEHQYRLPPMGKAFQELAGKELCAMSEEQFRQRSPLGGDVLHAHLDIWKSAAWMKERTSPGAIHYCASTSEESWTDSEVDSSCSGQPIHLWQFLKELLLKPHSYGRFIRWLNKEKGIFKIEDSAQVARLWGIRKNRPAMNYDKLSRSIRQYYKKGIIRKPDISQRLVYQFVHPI
How it was run: as §1

[15] = target: T10, ETV7 (Homo sapiens, UniProt Q9Y603 1-341); conditions: protein: recombinant; tags: N-terminal GST; dsDNA, one strand shown
T10 sequence: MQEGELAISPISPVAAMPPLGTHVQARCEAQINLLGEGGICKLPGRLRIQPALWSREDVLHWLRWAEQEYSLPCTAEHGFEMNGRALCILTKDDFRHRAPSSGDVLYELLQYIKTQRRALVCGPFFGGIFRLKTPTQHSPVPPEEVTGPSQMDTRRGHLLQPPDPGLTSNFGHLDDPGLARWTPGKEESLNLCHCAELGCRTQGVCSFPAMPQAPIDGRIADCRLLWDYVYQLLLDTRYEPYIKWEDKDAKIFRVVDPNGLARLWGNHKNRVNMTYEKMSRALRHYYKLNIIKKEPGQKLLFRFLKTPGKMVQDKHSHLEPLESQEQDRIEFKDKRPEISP
How it was run: as §1

[16] = target: T11, ELF5 (Homo sapiens, UniProt Q9UKW6-2 1-255); conditions: protein: recombinant; tags: N-terminal GST; dsDNA, one strand shown
T11 sequence: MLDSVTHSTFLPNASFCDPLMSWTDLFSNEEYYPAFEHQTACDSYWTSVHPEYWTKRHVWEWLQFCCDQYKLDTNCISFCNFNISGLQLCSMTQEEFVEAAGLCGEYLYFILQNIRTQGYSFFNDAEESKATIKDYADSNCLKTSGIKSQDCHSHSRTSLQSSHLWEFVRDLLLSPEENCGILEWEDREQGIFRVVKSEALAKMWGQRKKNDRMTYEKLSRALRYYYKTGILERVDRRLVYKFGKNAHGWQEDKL
How it was run: as §1

[17] = target: T12, ETV3 (Homo sapiens, UniProt P41162-2 1-143); conditions: protein: recombinant; tags: N-terminal GST; dsDNA, one strand shown
T12 sequence: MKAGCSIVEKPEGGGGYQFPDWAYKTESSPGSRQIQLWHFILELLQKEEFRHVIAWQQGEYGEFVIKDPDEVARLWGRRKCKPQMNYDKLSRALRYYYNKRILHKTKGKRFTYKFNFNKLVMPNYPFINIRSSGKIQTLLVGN
How it was run: as §1

[18] = target: ETV6 (Homo sapiens, UniProt P41212 1-452); conditions: protein: recombinant; tags: N-terminal GST; dsDNA, one strand shown
How it was run: as §1

Chain of HSF1 (Q00613 whole entry): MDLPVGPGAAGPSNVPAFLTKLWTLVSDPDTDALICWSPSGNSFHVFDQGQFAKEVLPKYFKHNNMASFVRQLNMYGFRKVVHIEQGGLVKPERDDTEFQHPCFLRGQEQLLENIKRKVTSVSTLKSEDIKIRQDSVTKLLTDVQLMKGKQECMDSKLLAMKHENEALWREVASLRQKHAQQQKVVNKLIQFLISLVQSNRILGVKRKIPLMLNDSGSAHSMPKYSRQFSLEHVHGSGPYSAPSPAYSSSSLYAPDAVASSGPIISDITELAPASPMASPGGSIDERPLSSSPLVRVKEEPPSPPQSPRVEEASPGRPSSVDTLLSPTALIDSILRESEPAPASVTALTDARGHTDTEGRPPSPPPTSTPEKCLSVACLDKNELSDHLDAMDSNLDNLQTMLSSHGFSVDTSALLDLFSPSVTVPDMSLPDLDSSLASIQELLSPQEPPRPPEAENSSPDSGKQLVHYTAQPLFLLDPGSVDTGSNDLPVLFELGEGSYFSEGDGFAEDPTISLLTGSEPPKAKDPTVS
Chain of ETV5 (P41161 whole entry): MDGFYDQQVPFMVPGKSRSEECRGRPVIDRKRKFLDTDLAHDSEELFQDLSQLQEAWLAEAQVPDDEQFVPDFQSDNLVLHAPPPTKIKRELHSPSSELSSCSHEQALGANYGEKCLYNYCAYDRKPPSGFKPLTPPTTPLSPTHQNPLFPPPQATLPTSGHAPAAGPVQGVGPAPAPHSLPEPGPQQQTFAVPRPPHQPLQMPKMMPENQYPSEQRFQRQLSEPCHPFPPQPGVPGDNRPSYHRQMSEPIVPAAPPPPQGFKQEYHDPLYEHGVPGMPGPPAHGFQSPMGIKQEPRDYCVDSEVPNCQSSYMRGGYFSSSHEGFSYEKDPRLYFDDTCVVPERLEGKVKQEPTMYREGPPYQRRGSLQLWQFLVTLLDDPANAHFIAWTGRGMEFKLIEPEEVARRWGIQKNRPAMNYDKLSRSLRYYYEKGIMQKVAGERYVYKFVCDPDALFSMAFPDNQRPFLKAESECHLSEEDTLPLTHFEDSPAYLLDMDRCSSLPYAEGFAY
Chain of ELF4 (Q99607 whole entry): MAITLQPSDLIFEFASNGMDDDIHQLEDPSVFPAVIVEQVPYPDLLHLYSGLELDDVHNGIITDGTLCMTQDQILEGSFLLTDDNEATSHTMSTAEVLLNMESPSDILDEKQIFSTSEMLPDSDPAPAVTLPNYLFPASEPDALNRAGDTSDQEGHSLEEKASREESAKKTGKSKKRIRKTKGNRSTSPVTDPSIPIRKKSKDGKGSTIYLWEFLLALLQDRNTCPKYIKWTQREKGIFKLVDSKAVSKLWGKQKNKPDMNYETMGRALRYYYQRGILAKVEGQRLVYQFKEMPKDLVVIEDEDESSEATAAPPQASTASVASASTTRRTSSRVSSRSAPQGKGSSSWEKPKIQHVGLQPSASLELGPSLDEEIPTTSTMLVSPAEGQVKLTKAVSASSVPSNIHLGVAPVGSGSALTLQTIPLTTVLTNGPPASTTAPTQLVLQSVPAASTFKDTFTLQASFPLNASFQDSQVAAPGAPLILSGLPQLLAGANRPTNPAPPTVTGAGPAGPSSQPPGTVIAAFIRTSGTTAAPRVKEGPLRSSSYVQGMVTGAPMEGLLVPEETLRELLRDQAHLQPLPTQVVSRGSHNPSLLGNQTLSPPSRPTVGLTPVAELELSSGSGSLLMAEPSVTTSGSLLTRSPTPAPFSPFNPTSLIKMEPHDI
Chain of ETV1 (P50549 whole entry): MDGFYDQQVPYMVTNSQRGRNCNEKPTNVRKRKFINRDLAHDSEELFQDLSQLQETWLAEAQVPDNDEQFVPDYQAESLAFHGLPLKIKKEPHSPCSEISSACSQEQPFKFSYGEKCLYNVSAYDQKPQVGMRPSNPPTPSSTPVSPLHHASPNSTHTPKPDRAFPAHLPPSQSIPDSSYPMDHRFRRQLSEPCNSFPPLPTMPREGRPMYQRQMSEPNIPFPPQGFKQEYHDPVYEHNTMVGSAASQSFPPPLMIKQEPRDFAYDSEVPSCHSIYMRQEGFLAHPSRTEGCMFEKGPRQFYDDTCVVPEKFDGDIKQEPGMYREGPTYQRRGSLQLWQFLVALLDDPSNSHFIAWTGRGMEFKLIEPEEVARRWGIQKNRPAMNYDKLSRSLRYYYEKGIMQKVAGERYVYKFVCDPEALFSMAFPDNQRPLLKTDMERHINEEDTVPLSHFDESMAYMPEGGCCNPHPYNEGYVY
Chain of ETV6 (P41212 whole entry): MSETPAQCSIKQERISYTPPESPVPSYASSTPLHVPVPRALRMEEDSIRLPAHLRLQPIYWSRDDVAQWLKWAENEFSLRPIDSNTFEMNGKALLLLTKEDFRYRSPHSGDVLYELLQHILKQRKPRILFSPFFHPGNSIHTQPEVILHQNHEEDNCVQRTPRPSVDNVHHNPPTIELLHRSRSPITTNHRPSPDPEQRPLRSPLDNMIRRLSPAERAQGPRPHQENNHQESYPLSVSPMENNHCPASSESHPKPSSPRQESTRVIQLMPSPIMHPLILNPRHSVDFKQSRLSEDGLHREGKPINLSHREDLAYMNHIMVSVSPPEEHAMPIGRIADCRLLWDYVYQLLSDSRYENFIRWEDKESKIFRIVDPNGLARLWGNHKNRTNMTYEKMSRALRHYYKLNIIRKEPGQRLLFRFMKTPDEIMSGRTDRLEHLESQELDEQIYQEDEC
Chain of CRX (O43186 whole entry): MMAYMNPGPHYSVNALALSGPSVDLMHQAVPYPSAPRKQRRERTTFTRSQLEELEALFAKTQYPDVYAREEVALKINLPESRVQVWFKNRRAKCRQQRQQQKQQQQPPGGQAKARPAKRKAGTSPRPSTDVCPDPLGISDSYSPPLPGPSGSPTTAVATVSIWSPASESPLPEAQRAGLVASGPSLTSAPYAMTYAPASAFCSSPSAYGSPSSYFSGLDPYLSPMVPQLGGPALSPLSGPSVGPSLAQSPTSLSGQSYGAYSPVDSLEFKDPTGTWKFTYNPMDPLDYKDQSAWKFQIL

TAGCAA
binding signal [1]: 1.17 fold enrichment (6-mer frequency, TF over GST control)
binding signal [2]: 1.33 fold enrichment (6-mer frequency, TF over GST control)
binding signal [3]: 1.59 fold enrichment (6-mer frequency, TF over GST control)
binding signal [4]: 1.14 fold enrichment (6-mer frequency, TF over GST control)
binding signal [5]: 1.34 fold enrichment (6-mer frequency, TF over GST control)
binding signal [6]: 1.38 fold enrichment (6-mer frequency, TF over GST control)
binding signal [7]: 1.36 fold enrichment (6-mer frequency, TF over GST control)
binding signal [8]: 1.36 fold enrichment (6-mer frequency, TF over GST control)
binding signal [9]: 1.46 fold enrichment (6-mer frequency, TF over GST control)
binding signal [10]: 1.23 fold enrichment (6-mer frequency, TF over GST control)
binding signal [11]: 1.28 fold enrichment (6-mer frequency, TF over GST control)
binding signal [12]: 1.22 fold enrichment (6-mer frequency, TF over GST control)
binding signal [13]: 1.26 fold enrichment (6-mer frequency, TF over GST control)
binding signal [14]: 1.23 fold enrichment (6-mer frequency, TF over GST control)
binding signal [15]: 1.25 fold enrichment (6-mer frequency, TF over GST control)
binding signal [16]: 1.23 fold enrichment (6-mer frequency, TF over GST control)
binding signal [17]: 1.34 fold enrichment (6-mer frequency, TF over GST control)
binding signal [18]: 1.29 fold enrichment (6-mer frequency, TF over GST control)
